# Measured values: the supplement of paper PMC8728848
# The entries come from a sample that favours the strongest signals as a whole.
# What was measured:
# Test in all cases: glycan array binding signal (z-score within array); higher = stronger binding
# Conditions in all cases: glycan notation: IUPAC condensed, linker removed
# [1] = target: Fuc(a1-2)Gal(b1-3)GalNAc(b1-3)Gal(a1-4)Gal(b1-4)Glc
# In short: (§1)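 The binding signal is a Z-score computed within each array. Data were drawn from 3228 arrays in the Consortium for Functional Glycomics database, restricted to those with a known protein sequence. Scores were averaged over arrays of the same protein sequence at different concentrations or buffers, and over linkers, and negative values can be taken as non-binding.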
# [2] = target: Fuc(a1-2)Gal(b1-3)GlcNAc(b1-3)[Neu5Ac(a2-6)Gal(b1-4)GlcNAc(b1-6)]Gal(b1-4)Glc
# In short: as §1
# [3] = target: Fuc(a1-2)Gal(b1-4)GlcNAc(b1-2)Man(a1-3)[Fuc(a1-2)Gal(b1-4)GlcNAc(b1-2)Man(a1-6)]Man(b1-4)GlcNAc(b1-4)GlcNAc
# In short: as §1
# [4] = target: Fuc(a1-2)[Gal(a1-3)]Gal(b1-4)GlcNAc
# In short: as §1
# [5] = target: Fuc(a1-2)[Gal(a1-3)]Gal(b1-4)GlcNAc(b1-2)Man(a1-3)[Fuc(a1-2)[Gal(a1-3)]Gal(b1-4)GlcNAc(b1-2)Man(a1-6)]Man(b1-4)GlcNAc(b1-4)GlcNAc
# In short: as §1
# [6] = target: Fuc(a1-2)[Gal(a1-3)]Gal(b1-4)GlcNAc(b1-2)Man(a1-3)[Fuc(a1-2)[Gal(a1-3)]Gal(b1-4)GlcNAc(b1-2)Man(a1-6)]Man(b1-4)GlcNAc(b1-4)[Fuc(a1-6)]GlcNAc
# In short: as §1
# [7] = target: Fuc(a1-2)[GalNAc(a1-3)]Gal
# In short: as §1
# [8] = target: Fuc(a1-2)[GalNAc(a1-3)]Gal(b1-3)GlcNAc(b1-2)Man(a1-3)[Fuc(a1-2)[GalNAc(a1-3)]Gal(b1-3)GlcNAc(b1-2)Man(a1-6)]Man(b1-4)GlcNAc(b1-4)GlcNAc
# In short: as §1
# [9] = target: Fuc(a1-2)[GalNAc(a1-3)]Gal(b1-3)GlcNAc(b1-2)Man(a1-3)[Fuc(a1-2)[GalNAc(a1-3)]Gal(b1-3)GlcNAc(b1-2)Man(a1-6)]Man(b1-4)GlcNAc(b1-4)[Fuc(a1-6)]GlcNAc
# In short: as §1
# [10] = target: Fuc(a1-2)[GalNAc(a1-3)]Gal(b1-4)GlcNAc(b1-2)Man(a1-3)[Fuc(a1-2)[GalNAc(a1-3)]Gal(b1-4)GlcNAc(b1-2)Man(a1-6)]Man(b1-4)GlcNAc(b1-4)GlcNAc
# In short: as §1
# [11] = target: Fuc(a1-2)[GalNAc(b1-3)]Gal
# In short: as §1
# [12] = target: Fuc(a1-3)[Gal(b1-4)]GlcNAc
# In short: as §1
# [13] = target: Fuc(a1-3)[Gal(b1-4)]GlcNAc(b1-2)Man(a1-3)[Fuc(a1-3)[Gal(b1-4)]GlcNAc(b1-2)Man(a1-6)]Man(b1-4)GlcNAc(b1-4)GlcNAc
# In short: as §1
# [14] = target: Fuc(a1-3)[Gal(b1-4)]GlcNAc(b1-3)Gal(b1-3)[Fuc(a1-4)]GlcNAc
# In short: as §1
# [15] = target: Gal(a1-4)Gal(b1-4)GlcNAc
# In short: as §1
# [16] = target: Gal(b1-3)GlcNAc
# In short: as §1
# [17] = target: Gal(b1-3)GlcNAc(b1-2)Man(a1-3)[GlcNAc(b1-4)][Gal(b1-3)GlcNAc(b1-2)Man(a1-6)]Man(b1-4)GlcNAc(b1-4)GlcNAc
# In short: as §1
# [18] = target: Gal(b1-3)GlcNAc(b1-3)Gal(b1-3)GlcNAc
# In short: as §1
# [19] = target: Gal(b1-3)GlcNAc(b1-3)Gal(b1-4)GlcNAc(b1-2)[Gal(b1-3)GlcNAc(b1-3)Gal(b1-4)GlcNAc(b1-6)]Man(a1-6)[Gal(b1-3)GlcNAc(b1-3)Gal(b1-4)GlcNAc(b1-2)Man(a1-3)]Man(b1-4)GlcNAc(b1-4)[Fuc(a1-6)]GlcNAc
# In short: as §1
# [20] = target: Gal(b1-3)GlcNAc(b1-3)Gal(b1-4)GlcNAc(b1-6)[Gal(b1-3)GlcNAc(b1-3)]Gal(b1-4)Glc
# In short: as §1
# [21] = target: Gal(b1-3)GlcNAc(b1-3)Gal(b1-4)[Fuc(a1-3)]GlcNAc(b1-6)[Gal(b1-3)GlcNAc(b1-3)]Gal(b1-4)Glc
# In short: as §1
# [22] = target: Gal(b1-3)[Fuc(a1-4)]GlcNAc(b1-6)GalNAc
# In short: as §1
# [23] = target: Gal(b1-4)GlcNAc(b1-2)Man
# In short: as §1
# [24] = target: Gal(b1-4)GlcNAc(b1-3)Gal(b1-4)GlcNAc(b1-3)Gal(b1-4)GlcNAc(b1-2)[Gal(b1-4)GlcNAc(b1-3)Gal(b1-4)GlcNAc(b1-3)Gal(b1-4)GlcNAc(b1-6)]Man(a1-6)[Gal(b1-4)GlcNAc(b1-3)Gal(b1-4)GlcNAc(b1-3)Gal(b1-4)GlcNAc(b1-2)Man(a1-3)]Man(b1-4)GlcNAc(b1-4)[Fuc(a1-6)]GlcNAc
# In short: as §1
# [25] = target: Gal(b1-4)GlcNAc(b1-3)Gal(b1-4)GlcNAc(b1-3)Gal(b1-4)GlcNAc(b1-3)Gal(b1-4)GlcNAc(b1-2)[Gal(b1-4)GlcNAc(b1-3)Gal(b1-4)GlcNAc(b1-3)Gal(b1-4)GlcNAc(b1-3)Gal(b1-4)GlcNAc(b1-6)]Man(a1-6)[Gal(b1-4)GlcNAc(b1-3)Gal(b1-4)GlcNAc(b1-3)Gal(b1-4)GlcNAc(b1-3)Gal(b1-4)GlcNAc(b1-2)Man(a1-3)]Man(b1-4)GlcNAc(b1-4)[Fuc(a1-6)]GlcNAc
# In short: as §1
# [26] = target: Gal(b1-4)GlcNAc(b1-3)Gal(b1-4)GlcNAc(b1-3)Gal(b1-4)GlcNAc(b1-3)Gal(b1-4)GlcNAc(b1-3)Gal(b1-4)GlcNAc(b1-2)[Gal(b1-4)GlcNAc(b1-3)Gal(b1-4)GlcNAc(b1-3)Gal(b1-4)GlcNAc(b1-3)Gal(b1-4)GlcNAc(b1-3)Gal(b1-4)GlcNAc(b1-6)]Man(a1-6)[Gal(b1-4)GlcNAc(b1-3)Gal(b1-4)GlcNAc(b1-3)Gal(b1-4)GlcNAc(b1-3)Gal(b1-4)GlcNAc(b1-3)Gal(b1-4)GlcNAc(b1-2)Man(a1-3)]Man(b1-4)GlcNAc(b1-4)[Fuc(a1-6)]GlcNAc
# In short: as §1
# [27] = target: Gal(b1-4)GlcNAc(b1-3)Gal(b1-4)[Fuc(a1-3)]GlcNAc(b1-3)Gal(b1-4)[Fuc(a1-3)]GlcNAc
# In short: as §1
# [28] = target: Gal(b1-4)GlcNAc(b1-3)[Gal(b1-4)GlcNAc(b1-6)]Gal(b1-4)GlcNAc
# In short: as §1
# [29] = target: Gal(b1-4)GlcNAc(b1-6)GalNAc
# In short: as §1
# [30] = target: Gal(b1-4)GlcNAc(b1-6)[Gal(b1-3)]GalNAc
# In short: as §1
# [31] = target: Gal3S(b1-4)Glc6S
# In short: as §1
# [32] = target: GalNAc(a1-3)Gal
# In short: as §1
# [33] = target: GalNAc(b1-3)Gal(a1-4)Gal(b1-4)GlcNAc
# In short: as §1
# [34] = target: GalNAc(b1-4)Gal(b1-4)Glc
# In short: as §1
# [35] = target: GalNAc3S(b1-4)GlcNAc3S
# In short: as §1
# [36] = target: GlcA(b1-3)Gal
# In short: as §1
# [37] = target: GlcNAc(a1-4)Gal(b1-4)GlcNAc(b1-3)Gal(b1-4)Glc
# In short: as §1
# [38] = target: GlcNAc(a1-4)Gal(b1-4)GlcNAc(b1-3)Gal(b1-4)[Fuc(a1-3)]GlcNAc(b1-3)Gal(b1-4)[Fuc(a1-3)]GlcNAc
# In short: as §1
# [39] = target: GlcNAc(b1-3)Gal(b1-4)GlcNAc(b1-2)Man(a1-3)[GlcNAc(b1-3)Gal(b1-4)GlcNAc(b1-2)Man(a1-6)]Man(b1-4)GlcNAc(b1-4)[Fuc(a1-6)]GlcNAc
# In short: as §1
# [40] = target: GlcNAc(b1-3)Gal(b1-4)GlcNAc(b1-3)Gal(b1-4)GlcNAc(b1-3)Gal(b1-4)GlcNAc(b1-2)Man(a1-3)[GlcNAc(b1-3)Gal(b1-4)GlcNAc(b1-3)Gal(b1-4)GlcNAc(b1-3)Gal(b1-4)GlcNAc(b1-2)Man(a1-6)]Man(b1-4)GlcNAc(b1-4)GlcNAc
# In short: as §1
# [41] = target: GlcNAc(b1-3)Gal(b1-4)GlcNAc(b1-6)[Gal(b1-3)]GalNAc
# In short: as §1
# [42] = target: GlcNAc(b1-4)Gal(b1-4)GlcNAc
# In short: as §1
# [43] = target: Kdn(a2-3)Gal(b1-3)GalNAc
# In short: as §1
# [44] = target: Man(a1-2)Man(a1-2)Man(a1-3)Man
# In short: as §1
# [45] = target: Man(a1-3)[Man(a1-6)]Man(a1-6)[Man(a1-3)]Man(b1-4)GlcNAc(b1-4)GlcNAc
# In short: as §1
# [46] = target: Neu5Ac(a2-3)Gal(b1-3)GlcNAc(b1-3)Gal(b1-3)GlcNAc
# In short: as §1
# [47] = target: Neu5Ac(a2-3)Gal(b1-3)[Fuc(a1-4)]GlcNAc(b1-3)Gal(b1-4)[Fuc(a1-3)]GlcNAc
# In short: as §1
# [48] = target: Neu5Ac(a2-3)Gal(b1-4)Glc
# In short: as §1
# [49] = target: Neu5Ac(a2-3)Gal(b1-4)GlcNAc(b1-3)Gal(b1-4)GlcNAc(b1-3)Gal(b1-4)GlcNAc
# In short: as §1
# [50] = target: Neu5Ac(a2-3)Gal(b1-4)GlcNAc(b1-3)[Neu5Ac(a2-3)Gal(b1-4)GlcNAc(b1-6)]GalNAc
# In short: as §1
binder,measurement,setting,value
PX9937F-bfa-516-16-516 (Bacteroides fragilis) (protein) LDIDPTSSIADSNYWKTEAQFSTFNVGLHALLRECSFNFFLLGEPRADIYGDVPFGGEATQGMERLPFNTINKENTGISNFAGMYKVINQINLMIAKTKETTVLSEAGKNYYLGEAYGMRAYLYFHLLRSWGDVILYLDYTNGASLDLSNLSKAASPAEEVMKQIKEDITASEKGFGSDYSFKYGRYYWSMAATQMLKGEVYLWSGRQMGGGTADYTTAKTALQSIVSNANVSLQDDFSKVFAYNNKDNSEIIFSIRNAKDEYNMWDDRFRQNLVPQQAYMTSTYCNKEGVSFKDLPEGQLNGLIRLQIRYDLYNKAFRDGDTRKDASMTAVYQKQQDGTVKYIAPFCNKYQGVLLDGASQRSFLNDYPIYRYADCLLLLAEAKALLGEDPTAEINQVRERAYGKEFFEANKATLAYPNDKGDFYTDNKYMSGDEDPLEAILKERMREFMFEGKRWYDLRLLGADYVTKRTSAVATRLLWPINESVLTDNPALKQTPGYQN,glycan array binding signal (z-score),[1],0.493
same,glycan array binding signal (z-score),[2],-0.097
same,glycan array binding signal (z-score),[3],-0.256
same,glycan array binding signal (z-score),[4],-0.012
same,glycan array binding signal (z-score),[5],1.48
same,glycan array binding signal (z-score),[6],-0.006
same,glycan array binding signal (z-score),[7],-0.222
same,glycan array binding signal (z-score),[8],-0.141
same,glycan array binding signal (z-score),[9],-0.135
same,glycan array binding signal (z-score),[10],2.69
same,glycan array binding signal (z-score),[11],1.64
same,glycan array binding signal (z-score),[12],-0.071
same,glycan array binding signal (z-score),[13],-0.045
same,glycan array binding signal (z-score),[14],-0.161
same,glycan array binding signal (z-score),[15],-0.077
same,glycan array binding signal (z-score),[16],-0.207
same,glycan array binding signal (z-score),[17],0.179
same,glycan array binding signal (z-score),[18],-0.041
same,glycan array binding signal (z-score),[19],7.79
same,glycan array binding signal (z-score),[20],-0.142
same,glycan array binding signal (z-score),[21],-0.388
same,glycan array binding signal (z-score),[22],1.88
same,glycan array binding signal (z-score),[23],-0.006
same,glycan array binding signal (z-score),[24],4.38
same,glycan array binding signal (z-score),[25],3.95
same,glycan array binding signal (z-score),[26],20.8
same,glycan array binding signal (z-score),[27],-0.12
same,glycan array binding signal (z-score),[28],-0.235
same,glycan array binding signal (z-score),[29],0.084
same,glycan array binding signal (z-score),[30],0.054
same,glycan array binding signal (z-score),[31],-0.009
same,glycan array binding signal (z-score),[32],0.114
same,glycan array binding signal (z-score),[33],1.48
same,glycan array binding signal (z-score),[34],1.77
same,glycan array binding signal (z-score),[35],-0.23
same,glycan array binding signal (z-score),[36],-0.361
same,glycan array binding signal (z-score),[37],-0.323
same,glycan array binding signal (z-score),[38],0.511
same,glycan array binding signal (z-score),[39],1.82
same,glycan array binding signal (z-score),[40],0.988
same,glycan array binding signal (z-score),[41],-0.127
same,glycan array binding signal (z-score),[42],-0.271
same,glycan array binding signal (z-score),[43],-0.345
same,glycan array binding signal (z-score),[44],-0.273
same,glycan array binding signal (z-score),[45],0.247
same,glycan array binding signal (z-score),[46],-0.249
same,glycan array binding signal (z-score),[47],-0.15
same,glycan array binding signal (z-score),[48],-0.325
same,glycan array binding signal (z-score),[49],-0.282
same,glycan array binding signal (z-score),[50],-0.202
